In PubChem BioAssay (NCATS):
Where “and” joins values, the source holds several entries; their conditions need not be identical. Identical values can stand only once. Inconclusive results are not listed. Calls of active or inactive are those of the source. Unless noted, calls come from the whole dose curve.

target: alpha-glucosidase (Oryza sativa, rice) (UniProt Q653V4); test: Counterscreen for Glucocerebrosidase Inhibitors: qHTS Assay for Rice alpha-Glucosidase at pH 5.0 (AID 997; active = well fitted curve in the direction sought with a large enough effect;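 note: 0% = full activity with enzyme and -100% = basal without enzyme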); details: rice alpha-glucosidase enzyme activity; series mostly up to 76.9 µM; activity change, negative = inhibition: at the top concentration
Method in brief: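 Rice alpha-glucosidase (4 nM final) with 400 uM 4-methylumbelliferyl-alpha-D-glucopyranoside in citrate buffer pH 5.0, 20 min at room temperature, stopped at pH 10; fluorescence 365/440 nm, compounds 0.7 nM–77 uM, AC50 from Hill fits.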

Compound	activity change, negative = inhibition	outcome
O=Nc1c(-c2c(O)[nH]c3cc(Br)ccc23)[nH]c2ccccc12	-5.43% (inactive)	
Cc1c(OCC(F)(F)F)ccnc1CS(=O)c1nc2ccccc2[nH]1 (configuration not stated)	-1.69% (inactive)	
O=c1ccc2ccc(O)c(O)c2o1	-4.11% (inactive)	
O=C1NC(=O)C(c2ccccc2[N+](=O)[O-])=C1Nc1ccc(O)c(Cl)c1	-6.79% (inactive)	
NNc1nncc2ccccc12	-1.29% (inactive)	
O=C(O)c1cccnc1Nc1cccc(C(F)(F)F)c1	-0.234% (inactive)	
CCN(CC)C(=S)SSC(=S)N(CC)CC	-1.99% (inactive)	
COc1ccc2cc([C@H](C)C(=O)O)ccc2c1	1.88% (inactive)	
CNC[C@H](O)c1ccc(O)c(O)c1		inactive
O=c1c(O)c(-c2ccc(O)cc2O)oc2cc(O)cc(O)c12	-6.13% (inactive)	
COc1ccccc1N1CCN(CCN(C(=O)C2CCCCC2)c2ccccn2)CC1	0.425% (inactive)	
Oc1ccc(-c2nc(-c3ccc(F)cc3)c(-c3ccncc3)[nH]2)cc1	-4.99% (inactive)	
CC(C)c1ccc2c(c1)c(SC(C)(C)C)c(CC(C)(C)C(=O)O)n2Cc1ccc(Cl)cc1	-13.8% (inactive)	
NC(=NCc1ccccc1)NC(=O)c1nc(Cl)c(N)nc1N	19.7% (inactive)	
NCCCCNCCCN	-0.277% (inactive)	
O=c1cc(N2CCOCC2)oc2c(-c3ccccc3)cccc12	-2.34% (inactive)	

test system: not listed separately; test: qHTS Assay for Lipid Storage Modulators (AID 1519); details: Drosophila S3 cells, BODIPY lipid droplet/cell ratio, laser cytometry; at 25.7 µM (top of the series); cells loaded with oleic acid; for activity change, negative = inhibition: % is set by controls: 0 for no effect and ±100 for the full control effect
Method in brief: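 Cells seeded at 5,000 per well were treated with compounds over a concentration series and loaded with oleic acid (400 uM, as added). Lipid droplet fluorescence (488 nm excitation, 500-530 nm channel) was read by laser-scanning cytometry and normalized to 20 uM Triacsin C.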

Compound	activity change, negative = inhibition
CN1CCC(=C2c3ccccc3CCc3sccc32)CC1	-0.622% (inactive)
Cc1c(OCC(F)(F)F)ccnc1CS(=O)c1nc2ccccc2[nH]1 (configuration not stated)	-2.59% (inactive)
c1ccc2[nH]c(-c3cscn3)nc2c1	0.183% (inactive)
Nc1cc(C(Cl)=C(Cl)Cl)c(S(N)(=O)=O)cc1S(N)(=O)=O	-3.67% (inactive)
Nc1ccc(S(N)(=O)=O)cc1	0.244% (inactive)
NS(=O)(=O)c1cc(C(=O)O)c(NCc2ccco2)cc1Cl	1.95% (inactive)
CCc1nc(N)nc(N)c1-c1ccc(Cl)cc1	-2.49% (inactive)
O=C(O)c1cccnc1Nc1cccc(C(F)(F)F)c1	2.12% (inactive)
CCN(CC)C(=S)SSC(=S)N(CC)CC	-3.33% (inactive)
COc1ccc2cc([C@H](C)C(=O)O)ccc2c1	4.21% (inactive) and 0.227% (inactive)
O=C(O)c1cc(=O)c2c(OCC(O)COc3cccc4oc(C(=O)O)cc(=O)c34)cccc2o1	-2.11% (inactive)
CCCc1cc(=O)[nH]c(=S)[nH]1	0.162% (inactive)
COc1cc(OC)c(C(=O)CCCN2CCCC2)c(OC)c1	-0.942% (inactive)
COc1c2occc2cc2ccc(=O)oc12	2.64% (inactive)
Cc1cc2cc3c(C)cc(=O)oc3c(C)c2o1	-0.305% (inactive)
NC(=NCc1ccccc1)NC(=O)c1nc(Cl)c(N)nc1N	0.817% (inactive)
CC(=O)Nc1ccc(O)cc1	-2.03% (inactive)
Cc1ccc(C)c(OCCCC(C)(C)C(=O)O)c1	0.467% (inactive)

same assay, conditions: Drosophila S3 cells, BODIPY lipid droplet/cell ratio, laser cytometry; at 57.5 µM (top of the series); cells loaded with oleic acid

Compound	activity change, negative = inhibition
CN1CCC(=C2c3ccccc3CCc3sccc32)CC1	3.6% (inactive)
Cc1c(OCC(F)(F)F)ccnc1CS(=O)c1nc2ccccc2[nH]1 (configuration not stated)	0.201% (inactive)
Nc1nc(Cl)nc2c1ncn2[C@H]1C[C@H](O)[C@@H](CO)O1	-3.99% (inactive)
Nc1cc(C(Cl)=C(Cl)Cl)c(S(N)(=O)=O)cc1S(N)(=O)=O	2.69% (inactive)
O=C1NC(=O)C(c2ccccc2[N+](=O)[O-])=C1Nc1ccc(O)c(Cl)c1	-0.486% (inactive)
Cc1ncc([N+](=O)[O-])n1CC(C)O (configuration not stated)	2.12% (inactive)
CS(=O)(=O)OCCCCOS(C)(=O)=O	1.02% (inactive)
Nc1ccc(S(N)(=O)=O)cc1	10.7% (inactive)
CCc1nc(N)nc(N)c1-c1ccc(Cl)cc1	9.2% (inactive)
O=C(O)c1cccnc1Nc1cccc(C(F)(F)F)c1	2.96% (inactive)
COc1ccc2cc([C@H](C)C(=O)O)ccc2c1	1.21% (inactive)
O=C(O)c1cc(=O)c2c(OCC(O)COc3cccc4oc(C(=O)O)cc(=O)c34)cccc2o1	11.5% (inactive)
O=c1c(O)c(-c2ccc(O)cc2O)oc2cc(O)cc(O)c12	13.5% (inactive)
CCCc1cc(=O)[nH]c(=S)[nH]1	8.07% (inactive)
NC(=NCc1ccccc1)NC(=O)c1nc(Cl)c(N)nc1N	2.33% (inactive)
NCCCCNCCCN	0.755% (inactive)
O=C(O)c1cn(-c2ccc(F)cc2)c2cc(N3CCNCC3)c(F)cc2c1=O	4.61% (inactive)
CC(=O)Nc1ccc(O)cc1	-1.72% (inactive) and 6.64% (inactive)

same assay, conditions: Drosophila S3 cells, BODIPY lipid droplet/cell ratio, laser cytometry; measured here: cell count channel max response; cells loaded with oleic acid

Compound	max response
CN1CCC(=C2c3ccccc3CCc3sccc32)CC1	-11.4% and -0.631%
Cc1c(OCC(F)(F)F)ccnc1CS(=O)c1nc2ccccc2[nH]1 (configuration not stated)	-16.9% and 6.05%
c1ccc2[nH]c(-c3cscn3)nc2c1	-11.6%
Nc1nc(Cl)nc2c1ncn2[C@H]1C[C@H](O)[C@@H](CO)O1	-0.0923%
Nc1cc(C(Cl)=C(Cl)Cl)c(S(N)(=O)=O)cc1S(N)(=O)=O	6.94% and 7.19%
O=C1NC(=O)C(c2ccccc2[N+](=O)[O-])=C1Nc1ccc(O)c(Cl)c1	-38.3%
Cc1ncc([N+](=O)[O-])n1CC(C)O (configuration not stated)	10.3%
CS(=O)(=O)OCCCCOS(C)(=O)=O	2.98%
Nc1ccc(S(N)(=O)=O)cc1	-10.4% and 15.9%
NS(=O)(=O)c1cc(C(=O)O)c(NCc2ccco2)cc1Cl	-6.97%
CCc1nc(N)nc(N)c1-c1ccc(Cl)cc1	-6.7% and 7.93%
O=C(O)c1cccnc1Nc1cccc(C(F)(F)F)c1	-6.57% and 55.9%
CCN(CC)C(=S)SSC(=S)N(CC)CC	-15.7%
COc1ccc2cc([C@H](C)C(=O)O)ccc2c1	1.06% and -6.98% and 54.6%
O=C(O)c1cc(=O)c2c(OCC(O)COc3cccc4oc(C(=O)O)cc(=O)c34)cccc2o1	9.46% and 18.8%
O=c1c(O)c(-c2ccc(O)cc2O)oc2cc(O)cc(O)c12	2.76%
CCCc1cc(=O)[nH]c(=S)[nH]1	4.47% and 16.1%
COc1cc(OC)c(C(=O)CCCN2CCCC2)c(OC)c1	-9.33%
COc1c2occc2cc2ccc(=O)oc12	-4.25%
Cc1cc2cc3c(C)cc(=O)oc3c(C)c2o1	-4.86%
NC(=NCc1ccccc1)NC(=O)c1nc(Cl)c(N)nc1N	-4.7% and 21.8%
NCCCCNCCCN	7.14%
O=C(O)c1cn(-c2ccc(F)cc2)c2cc(N3CCNCC3)c(F)cc2c1=O	14.8%
CC(=O)Nc1ccc(O)cc1	-12.5% and -9.7% and 2.35%
Cc1ccc(C)c(OCCCC(C)(C)C(=O)O)c1	10.3%
